Screens deposited in PubChem by National Center for Advancing Translational Sciences (NCATS).
The list is not random: actives were taken first. Their share in the collection is about 2.9%.
EPAC1 ag val: Validation qHTS for agonist of cAMP-regulated guanine nucleotide exchange factor 3 (EPAC1); Rap guanine nucleotide exchange factor 3 (Homo sapiens), O95398; EPAC1 Rap1b BODIPY-GDP exchange, fluorescence; Potency, µM, for inactives: max response, positive = active, actives largely listed as activators; actives 1% (n = 16,000); AID 1645883, 2021; further: nearly all actives have a fitted effect of over 70% in size
EPAC2 antag: Validation qHTS for antagonist of cAMP-regulated guanine nucleotide exchange factor 4 (EPAC2); EPAC2 Rap1B BODIPY-GDP exchange, fluorescence; Potency, µM (highest dose often 112 µM), inactives show top-dose activity, negative = inhibition, hits mostly inhibitors; actives 1.7% (n = 16,000); AID 1645886, 2021;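 further: 100% = activation by cAMP agonist control; nearly all actives have a fitted effect of over 40% in size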
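Normalized against a 6.5 mM cAMP agonist control, compounds were tested on 100 nM EPAC2 exchanging Rap1B-bound BODIPY-GDP (250 nM) for 50 uM GDP. Fluorescence drop (ex 480, em 540 nm) was tracked at room temperature over 30 min at 5-min intervals.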
An asterisk follows results filed as active; ? = inconclusive; ! = not confirmed by another sample; [ ] = dose if it differs, or a comment. The call rests on the fitted dose curve; in most records, active means well fitted curve in the direction sought with a large enough effect; inconclusive means small, poorly fitted or top-dose-only effect, or another doubt; inactive means no such curve, though single readings can be large; an effect the other way counts as inactive or inconclusive. Unless noted, on the % scale 0 is the no-effect control and ±100 the full control effect; potency means the concentration at half of the fitted maximal effect.

SMILES	EPAC1 ag val	EPAC2 antag
COCCn1c(=O)c(C)nc2cnc(Nc3cccc(OC)c3)nc21	-6%	-9%
CN1CCN(CCCN2c3ccccc3Sc3ccc(Cl)cc32)CC1	14%	35µM*!
CC1(C)[C@@H](OC(=O)CCC(=O)O)CC[C@]2(C)[C@H]3C(=O)C=C4[C@@H]5C[C@@](C)(C(=O)O)CC[C@]5(C)CC[C@@]4(C)[C@]3(C)CC[C@@H]12	-7%	4µM*
CCC(C)C(=O)OC1CC(C)C=C2C=CC(C)C(CCC3CC(O)CC(=O)O3)C21 (centres undefined)	-16%	2%
CO[C@H]1C[C@H](O[C@H]2[C@H](C)[C@@H](O[C@@H]3O[C@H](C)C[C@H](N(C)C)[C@H]3OC(C)=O)[C@@H](C)C[C@]3(CO3)C(=O)[C@H](C)[C@@H](OC(C)=O)[C@@H](C)[C@@H](C)OC(=O)[C@@H]2C)O[C@@H](C)[C@@H]1OC(C)=O	-16%	-24%[56.6 µM]
COc1ccc(-c2c(-c3ccc4c(c3)OCO4)noc2-c2ccsc2)cn1	-5%	?
COc1ccc2c(c1)[C@@]1(C)CCC[C@](C)(CO)C1CC2 (some centres undefined)	-14%	45µM*
CCCCCCCCCCCCCCCC(=O)O[C@H]1[C@@H](O)[C@@H](O)[C@@H]([C@H](NC(=O)[C@@H]2C[C@@H](CCC)CN2C)[C@H](C)Cl)O[C@@H]1SC	-195%	-5%
COC(=O)C1=C(C)NC(C)=C([N+](=O)[O-])[C@H]1c1ccccc1C(F)(F)F	-15%	50µM*
CCCc1c(OCCCCc2nn[nH]n2)ccc(C(C)=O)c1O	10%	8.9µM*!
O=c1c(O)c(-c2ccccc2)oc2ccc3occc3c12	?	7.1µM*
C[C@@]12C(=O)OC(=O)[C@@]1(C)C1CCC2O1	-33%	12%
Cn1cc(CN2CCOc3ccc(C(O)C4CCCCC4)cc3C2)cn1 (centres undefined)	7%	?
CO/N=C(\C(=O)N[C@@H]1C(=O)N2C(C(=O)O)=C(CSc3nnnn3C)CS[C@H]12)c1csc(N)n1	-17%	25%
COc1ccc(S[C@@H](CCN2CC[C@H](C)CCC2=O)c2ccccc2)cc1	-31%	?
Cc1[nH]c2ccccc2c1/C=C/c1nccc2ccccc12	28%	?
CCCCCCCN(c1ccccc1)C1C[C@H]2CCCC(=O)N3CC[C@@H](C1)[C@@H]23 (some centres undefined)	-21%	?
